Experimental findings from paper PMC7862700, “An all-to-all approach to the identification of sequence-specific readers for epigenetic DNA modifications on cytosine” are described below.

Assay in all cases: DAPPL (digital affinity profiling via proximity ligation, sequencing); 10 mM Tris-HCl pH 7.5, 50 mM NaCl, 1 mM DTT, 4% glycerol, room temperature, 30 min; GST-TFs on glutathione beads, 16-mer random dsDNA library, 0.1% formaldehyde crosslink after washing; high values mean tight binding
Common to all, as to settings: protein: recombinant; tags: N-terminal GST; dsDNA, one strand shown

Assay [1] deals with T1, ERF (Homo sapiens, UniProt P50548 1-548).
T1 sequence: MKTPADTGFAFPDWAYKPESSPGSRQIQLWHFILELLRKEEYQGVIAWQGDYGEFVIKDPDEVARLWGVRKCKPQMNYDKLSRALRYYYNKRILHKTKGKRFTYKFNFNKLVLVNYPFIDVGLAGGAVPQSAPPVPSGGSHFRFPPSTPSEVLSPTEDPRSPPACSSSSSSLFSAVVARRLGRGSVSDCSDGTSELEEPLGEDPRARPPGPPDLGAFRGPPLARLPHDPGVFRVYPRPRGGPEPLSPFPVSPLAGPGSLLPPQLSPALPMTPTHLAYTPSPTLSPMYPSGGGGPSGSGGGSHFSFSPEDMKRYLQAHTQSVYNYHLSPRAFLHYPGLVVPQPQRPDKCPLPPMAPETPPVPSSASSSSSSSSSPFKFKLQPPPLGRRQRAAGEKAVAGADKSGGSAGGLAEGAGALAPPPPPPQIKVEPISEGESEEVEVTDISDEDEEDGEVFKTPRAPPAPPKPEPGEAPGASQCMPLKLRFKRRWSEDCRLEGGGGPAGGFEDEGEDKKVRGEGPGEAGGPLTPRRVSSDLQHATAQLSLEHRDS
A digest of the protocol: (§1)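 Pools were built from human transcription factors expressed in yeast as GST fusions, captured on glutathione beads and DNA-barcoded, along with a tag-only sample. Incubation with 200 nmole of a 16-mer random double-stranded DNA library lasted 30 min at room temperature in Tris/NaCl/DTT/glycerol buffer, and was followed by washing, 0.1% formaldehyde crosslinking, proximity ligation, PCR amplification and Illumina NextSeq500 sequencing. Binding signal is the quotient of each hexamer's read frequency for a factor and its frequency for the tag-only sample.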

In assay [2] the target is T2, ETV3L (Homo sapiens, UniProt Q6ZN32 1-361).
T2 sequence: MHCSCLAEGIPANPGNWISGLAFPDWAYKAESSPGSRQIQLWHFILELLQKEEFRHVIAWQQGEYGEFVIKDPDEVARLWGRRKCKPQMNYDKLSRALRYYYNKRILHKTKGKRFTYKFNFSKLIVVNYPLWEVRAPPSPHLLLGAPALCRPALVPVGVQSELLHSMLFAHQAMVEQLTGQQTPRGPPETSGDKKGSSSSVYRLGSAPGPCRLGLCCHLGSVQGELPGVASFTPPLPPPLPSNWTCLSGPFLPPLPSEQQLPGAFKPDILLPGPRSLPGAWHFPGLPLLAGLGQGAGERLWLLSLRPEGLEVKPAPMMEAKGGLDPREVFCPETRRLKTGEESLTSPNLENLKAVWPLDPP
A digest of the protocol: as §1

Assay [3] concerns the target T3, ETS2 (Homo sapiens, UniProt P15036 1-469).
T3 sequence: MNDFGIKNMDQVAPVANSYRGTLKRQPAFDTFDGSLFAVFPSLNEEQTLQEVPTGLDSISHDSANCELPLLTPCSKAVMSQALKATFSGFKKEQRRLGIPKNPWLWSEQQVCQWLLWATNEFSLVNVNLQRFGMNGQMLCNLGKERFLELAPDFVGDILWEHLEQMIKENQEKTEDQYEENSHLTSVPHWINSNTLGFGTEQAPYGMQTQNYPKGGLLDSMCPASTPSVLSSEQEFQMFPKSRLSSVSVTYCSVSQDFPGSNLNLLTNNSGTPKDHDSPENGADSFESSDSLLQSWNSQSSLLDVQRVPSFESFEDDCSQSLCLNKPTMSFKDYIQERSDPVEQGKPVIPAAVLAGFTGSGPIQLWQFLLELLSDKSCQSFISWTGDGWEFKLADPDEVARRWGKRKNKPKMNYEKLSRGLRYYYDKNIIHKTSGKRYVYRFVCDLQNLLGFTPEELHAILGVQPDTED
In outline: as §1

Assay [4] deals with T4, SPDEF (Homo sapiens, UniProt O95238 1-335).
T4 sequence: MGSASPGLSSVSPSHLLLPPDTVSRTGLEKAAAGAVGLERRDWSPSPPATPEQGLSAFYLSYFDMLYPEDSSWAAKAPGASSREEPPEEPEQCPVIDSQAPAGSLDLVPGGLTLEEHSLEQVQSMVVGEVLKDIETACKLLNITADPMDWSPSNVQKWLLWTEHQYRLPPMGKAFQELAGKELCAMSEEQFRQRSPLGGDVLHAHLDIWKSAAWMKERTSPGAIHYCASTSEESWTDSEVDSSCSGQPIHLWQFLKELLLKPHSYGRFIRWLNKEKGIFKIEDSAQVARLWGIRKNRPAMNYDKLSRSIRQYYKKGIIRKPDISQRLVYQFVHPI
A digest of the protocol:
as §1

The target in assay [5] is T5, ETV7 (Homo sapiens, UniProt Q9Y603 1-341).
T5 sequence: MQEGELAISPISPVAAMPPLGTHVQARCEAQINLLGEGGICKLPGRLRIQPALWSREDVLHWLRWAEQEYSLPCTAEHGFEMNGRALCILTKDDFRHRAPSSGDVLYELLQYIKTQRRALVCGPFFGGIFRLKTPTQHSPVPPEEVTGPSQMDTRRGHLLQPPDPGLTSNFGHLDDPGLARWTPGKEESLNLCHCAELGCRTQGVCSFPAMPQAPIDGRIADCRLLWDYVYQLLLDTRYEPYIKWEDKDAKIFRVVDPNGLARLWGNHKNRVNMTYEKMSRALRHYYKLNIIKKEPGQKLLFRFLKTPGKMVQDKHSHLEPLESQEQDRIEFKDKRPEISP
In outline: as §1

In assay [6] the target is T6, ELF5 (Homo sapiens, UniProt Q9UKW6-2 1-255).
T6 sequence: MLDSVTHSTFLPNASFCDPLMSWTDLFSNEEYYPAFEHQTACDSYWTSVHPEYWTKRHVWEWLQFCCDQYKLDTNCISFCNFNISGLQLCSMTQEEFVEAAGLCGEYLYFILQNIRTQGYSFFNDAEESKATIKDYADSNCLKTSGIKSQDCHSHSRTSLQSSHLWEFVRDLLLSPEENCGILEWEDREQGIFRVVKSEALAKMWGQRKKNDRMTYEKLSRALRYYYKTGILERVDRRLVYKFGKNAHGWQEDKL
In outline: as §1

Assay [7] addresses T7, ETV3 (Homo sapiens, UniProt P41162-2 1-143).
T7 sequence: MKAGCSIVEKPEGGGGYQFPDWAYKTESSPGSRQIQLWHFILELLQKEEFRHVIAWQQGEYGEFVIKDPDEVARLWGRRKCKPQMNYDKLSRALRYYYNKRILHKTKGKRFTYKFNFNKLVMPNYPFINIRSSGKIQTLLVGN
A digest of the protocol:
as §1

Assay [8] deals with ETV6 (Homo sapiens, UniProt P41212 1-452). A digest of the protocol:
as §1

Chain of ETV6 (P41212 whole entry): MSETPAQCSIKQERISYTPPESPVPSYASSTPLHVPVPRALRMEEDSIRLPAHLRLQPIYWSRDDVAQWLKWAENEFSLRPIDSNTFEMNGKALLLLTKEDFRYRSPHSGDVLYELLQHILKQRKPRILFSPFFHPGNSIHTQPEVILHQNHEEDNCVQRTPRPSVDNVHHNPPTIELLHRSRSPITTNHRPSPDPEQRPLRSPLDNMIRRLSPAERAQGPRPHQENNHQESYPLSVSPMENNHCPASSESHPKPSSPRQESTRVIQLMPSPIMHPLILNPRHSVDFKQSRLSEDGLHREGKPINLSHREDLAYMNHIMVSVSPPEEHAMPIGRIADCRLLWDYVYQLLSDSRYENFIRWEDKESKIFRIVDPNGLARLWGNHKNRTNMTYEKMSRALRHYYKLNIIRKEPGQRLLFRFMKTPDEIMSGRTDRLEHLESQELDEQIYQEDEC

With GCTGTA, the binding signal in assay [1] is 1.24 fold enrichment (6-mer frequency, TF over GST control); in assay [2] it was 1.02 fold enrichment (6-mer frequency, TF over GST control); in assay [3] it was 1.1 fold enrichment (6-mer frequency, TF over GST control); in assay [4], 1.12 fold enrichment (6-mer frequency, TF over GST control); in assay [5] it was 1.09 fold enrichment (6-mer frequency, TF over GST control); in assay [6], 1.07 fold enrichment (6-mer frequency, TF over GST control). The binding signal is 1.08 fold enrichment (6-mer frequency, TF over GST control) in assay [7] and 1.13 fold enrichment (6-mer frequency, TF over GST control) in assay [8].
As to CCCCTG, the binding signal in assay [1] was 1.39 fold enrichment (6-mer frequency, TF over GST control); in assay [2] it was 1.13 fold enrichment (6-mer frequency, TF over GST control); in assay [3] it was 1.21 fold enrichment (6-mer frequency, TF over GST control); in assay [4], 1.17 fold enrichment (6-mer frequency, TF over GST control); in assay [5] it was 1.13 fold enrichment (6-mer frequency, TF over GST control); in assay [6], 1.15 fold enrichment (6-mer frequency, TF over GST control). In addition, the binding signal in assay [7] is 1.07 fold enrichment (6-mer frequency, TF over GST control); in assay [8] it was 1.07 fold enrichment (6-mer frequency, TF over GST control).
Regarding ATCGCT, the binding signal was 1.06 fold enrichment (6-mer frequency, TF over GST control) in assay [1]; 1.05 fold enrichment (6-mer frequency, TF over GST control) in assay [2]; 1.1 fold enrichment (6-mer frequency, TF over GST control) in assay [3]; 1.04 fold enrichment (6-mer frequency, TF over GST control) in assay [4]; 1.03 fold enrichment (6-mer frequency, TF over GST control) in assay [5]; 1.05 fold enrichment (6-mer frequency, TF over GST control) in assay [6]. In addition, the binding signal in assay [7] was 1.05 fold enrichment (6-mer frequency, TF over GST control); in assay [8], 1.04 fold enrichment (6-mer frequency, TF over GST control).
With TATTGC, the binding signal is 1.31 fold enrichment (6-mer frequency, TF over GST control) in assay [1]; 1.4 fold enrichment (6-mer frequency, TF over GST control) in assay [2]; 1.36 fold enrichment (6-mer frequency, TF over GST control) in assay [3]; 1.31 fold enrichment (6-mer frequency, TF over GST control) in assay [4]; 1.36 fold enrichment (6-mer frequency, TF over GST control) in assay [5]; 1.27 fold enrichment (6-mer frequency, TF over GST control) in assay [6]. The binding signal in assay [7] is 1.41 fold enrichment (6-mer frequency, TF over GST control); in assay [8], 1.38 fold enrichment (6-mer frequency, TF over GST control).
For ACTTAC, the binding signal in assay [1] was 1.08 fold enrichment (6-mer frequency, TF over GST control); in assay [2], 1.09 fold enrichment (6-mer frequency, TF over GST control); in assay [3], 1.14 fold enrichment (6-mer frequency, TF over GST control); in assay [4], 1.13 fold enrichment (6-mer frequency, TF over GST control); in assay [5] it was 1.14 fold enrichment (6-mer frequency, TF over GST control); in assay [6], 1.21 fold enrichment (6-mer frequency, TF over GST control). Also, the binding signal in assay [7] was 1.09 fold enrichment (6-mer frequency, TF over GST control); in assay [8], 1.13 fold enrichment (6-mer frequency, TF over GST control).
Take TGGAAT: the binding signal was 1.22 fold enrichment (6-mer frequency, TF over GST control) in assay [1]; 1.3 fold enrichment (6-mer frequency, TF over GST control) in assay [2]; 1.3 fold enrichment (6-mer frequency, TF over GST control) in assay [3]; 1.28 fold enrichment (6-mer frequency, TF over GST control) in assay [4]; 1.27 fold enrichment (6-mer frequency, TF over GST control) in assay [5]; 1.18 fold enrichment (6-mer frequency, TF over GST control) in assay [6]. The binding signal in assay [7] was 1.24 fold enrichment (6-mer frequency, TF over GST control); in assay [8], 1.15 fold enrichment (6-mer frequency, TF over GST control).
Regarding TGTACA, the binding signal was 1.28 fold enrichment (6-mer frequency, TF over GST control) in assay [1]; 1.23 fold enrichment (6-mer frequency, TF over GST control) in assay [2]; 1.24 fold enrichment (6-mer frequency, TF over GST control) in assay [3]; 1.67 fold enrichment (6-mer frequency, TF over GST control) in assay [4]; 1.36 fold enrichment (6-mer frequency, TF over GST control) in assay [5]; 1.12 fold enrichment (6-mer frequency, TF over GST control) in assay [6]. Further, the binding signal was 1.17 fold enrichment (6-mer frequency, TF over GST control) in assay [7] and 1.29 fold enrichment (6-mer frequency, TF over GST control) in assay [8].
